Structures are written as SMILES. Values joined by “and” are separate entries in the source; they are usually repeats but may differ in a detail not shown here. Equal values may be shown once. Results filed as inconclusive are left out. Unmarked numbers belong to inactive results. Calls follow the shape of the dose curve; as a rule, active = well fitted inhibition curve with a large enough effect in the signal ratio, with a control signal flat (not every such curve was filed as active); inconclusive = small, poorly fitted or top-dose-only effect, or effect the other way, or a change in a side signal; inactive = no such curve, though single readings can be large or run the other way; the % refers to the signal ratio.
% is scaled to controls: 0 for no effect and ±100 for the full control effect.

The target in the assay is Retinoic acid receptor RXR-alpha (Homo sapiens) (UniProt P19793). Nature of the assay: qHTS assay for small molecule antagonists of retinoid X receptor alpha signaling (AID 588546). Particulars: HEK293T RXRa-UAS-bla, beta-lactamase ratio, antagonist mode. The method, boiled down: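 Beta-lactamase reporter inhibition, read as CCF4 fluorescence ratio (ex 405, em 460/530 nm) after 2 h at RT. HEK293T UAS-bla cells, 2500/well, were stimulated with 9-cis-RA at 500 or 100 nM final alongside test compound for 18 h at 37 C.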
Chain of Retinoic acid receptor RXR-alpha (Homo sapiens) (P19793 whole entry, looked up): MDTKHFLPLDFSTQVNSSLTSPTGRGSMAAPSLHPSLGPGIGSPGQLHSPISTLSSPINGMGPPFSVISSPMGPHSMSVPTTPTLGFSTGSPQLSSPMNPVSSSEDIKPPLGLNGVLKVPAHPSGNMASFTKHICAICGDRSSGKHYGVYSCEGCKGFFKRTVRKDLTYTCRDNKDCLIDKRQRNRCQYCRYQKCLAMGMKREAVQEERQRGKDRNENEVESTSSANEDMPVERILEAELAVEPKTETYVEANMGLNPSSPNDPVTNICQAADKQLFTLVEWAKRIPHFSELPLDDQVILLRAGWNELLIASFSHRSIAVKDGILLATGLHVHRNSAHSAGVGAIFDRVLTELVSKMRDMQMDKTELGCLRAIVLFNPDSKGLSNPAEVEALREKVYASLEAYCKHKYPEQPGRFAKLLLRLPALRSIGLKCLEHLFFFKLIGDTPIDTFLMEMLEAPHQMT
Background: Quantitative high-throughput screening tests each substance at several concentrations.
Take `CCNc1nc(Cl)nc(NC(C)C)n1`: the max response is -16% and 6.8%.
As for `ClC(Cl)=C(c1ccc(Cl)cc1)c1ccc(Cl)cc1`, the max response is -7.07% and 0.666%.
For the molecule `ClC1=C(Cl)C2(Cl)C3C4C=CC(C4)C3C1(Cl)C2(Cl)Cl` (stereo not drawn), the max response is -13.5%.
Turning to `O=C(O)COc1ccc(Cl)cc1Cl`, the max response was -3.05% [middle of 4 runs].
In the case of `COC(=O)NC(=S)Nc1ccccc1NC(=S)NC(=O)OC` it was -8.67% and 3.08%.
Consider `C/C=C/c1ccc2c(c1)OCO2`, for which the max response was -0.653%.
As for `COP(=S)(OC)Oc1ccc([N+](=O)[O-])cc1`, the max response is -10.1% and -10.7%.
Consider `O=S1OCC2C(CO1)C1(Cl)C(Cl)=C(Cl)C2(Cl)C1(Cl)Cl` (stereo not drawn), for which the max response was -29.4%.
With `C=CCc1ccc(OC)cc1`, the max response was 6.28%.
Regarding `ClC1=C(Cl)C2(Cl)C3C(Cl)C=CC3C1(Cl)C2(Cl)Cl` (stereo not drawn), the max response was -17.9%.
Then `CNC(=O)O/N=C/C(C)(C)SC`, with -10.4% and 16.3% and -14.6%.
Turning to `c1ccc(N=Nc2ccccc2)cc1`, the max response is -1.15% and 2.93%.
For `CCc1cccc(CC)c1N(COC)C(=O)CCl`, the max response was -7.04%.
